Screens deposited in PubChem by several laboratories.
The list is not random: actives were taken first. Their share in the collection is about 4.2%.
tim23-1 inh: growth inhibitors of tim23-1 mutant yeast; S. cerevisiae tim23-1 growth, BacTiter-Glo luminescence, 24 h; inhibition, % at 20 µM; hit rate 1.3% among 330,000; AID 463212;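 active means growth inhibition of the mutant yeast at or above 50%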;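 further: temperature-sensitive mutant grown at 25 °C; plate controls were DMSO-treated mutant yeast for no effect and medium wells lacking yeast for full effect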
NALP1 yeast inh: inhibitors of NALP1 inflammasome in yeast; S. cerevisiae NALP1/ASC/caspase-1 growth, X-gal OD620, 72 h; inhibition, % at 10 µM; hit rate 0.61% among 280,000; in the data active means inhibition mostly above about 24%, no sharp cut-off; inactive means mostly below about 32%
TIM10 inh: inhibits growth of TIM10 yeast strain. S. cerevisiae TIM10 strain growth, BacTiter-Glo luminescence, 24 h. inhibition, % at 10 µM. hit rate 1.4% among 330,000. AID 463195;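 active means inhibition of 40% or more at the single tested concentration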;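 further: wild-type TIM10 isogenic control strain grown at permissive 25 °C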
NALP3 yeast inh: inhibitors of NALP3 inflammasome in yeast; AID 2825; inhibition, % at 10 µM; Yeast reconstituted NLRP3/ASC/caspase-1, beta-gal luminescence, 24 h; hit rate 0.39% among 330,000;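 active means inhibition of 50% or more; inactive means inhibition below 50%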;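 further: plate controls were induced DMSO wells for no effect and uninduced yeast grown without galactose for full effect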
V-ATPase pHluor: regulators of yeast V-ATPase proton transport | S. cerevisiae, pHLuorin cytosolic pH fluorescence | response, % at 10 µM | hit rate 0.37% among 350,000; in the data active means response mostly above about 7.3%, no sharp cut-off; inactive means mostly below about 5.4%; further: actives read high
tim10-1 inh: tim10-1 yeast growth inhibition. S. cerevisiae tim10-1 ts strain growth, BacTiter-Glo, 24 h. inhibition, % at 20 µM. hit rate 2.2% among 330,000;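 active means inhibition of at least 40%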;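 further: mutant grown at 25 °C; 0% = DMSO wells with yeast and 100% = wells holding no yeast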
tim10-1 conf: tim10-1 yeast growth inhibition, confirmed; hit rate 56% among 7,400; inhibition, % at 20 µM; shares compounds with tim10-1 inh; AID 463213; S. cerevisiae tim10-1 ts strain growth, BacTiter-Glo, 24 h;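 active means inhibition of yeast growth at or above a set limit in either of two repeat tests at 20 µM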;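 further: tim10-1 mutant grown at permissive 25 °C to find synthetic lethal compounds; 0% = DMSO yeast wells and 100% = medium wells without yeast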
An asterisk follows results filed as active; . = no result given.

SMILES	tim23-1 inh	NALP1 yeast inh	TIM10 inh	NALP3 yeast inh	V-ATPase pHluor	tim10-1 inh	tim10-1 conf
Fc1ccc(-c2nnc(CN3CCN(c4ncc(C(F)(F)F)cc4Cl)CC3)o2)cc1	31	4	7	10	0	49*	24
C/C(=N\NC(=S)NCCc1ccccc1)c1ccc(O)cc1O	33	-24	30	17	-2	43*	3
CCOC(=O)c1ccc(NC(=O)c2c(NC(=O)CCC(=O)O)sc3c2CCCCC3)cc1	26	-19	28	3	-1	40*	31*
O=C(CSc1nnc(-c2ccc(F)cc2)o1)N1CCCCC1	13	4	4	2	4	3	.
COc1ccc(CCn2c(=O)c3cccnc3n(Cc3ccc([N+](=O)[O-])cc3)c2=O)cc1OC	.	-19	.	.	-1	.	.
CC(C)(C)Nc1nc(Cl)nc(NC(C)(C)C)n1	24	-2	14	-22	1	44*	20
CC(C)Nc1ncnc2c1cnn2Cc1ccc(Cl)cc1	23	16	16	12	6	43*	16
Fc1cccc(-c2cc3nc4c(c(NCc5ccco5)n3n2)CCCC4)c1	50	11	27	32	4	50*	35*
C/C(=N\NC(=O)c1cc2ccccc2cc1O)c1ccccn1	29	9	-22	20	4	60*	-30
Cc1csc(-c2coc3cc(O)cc(C)c3c2=O)n1	50	-14	16	30	1	43*	9
CC(Sc1ccccc1)C(=O)NCC1COc2ccccc2O1 (stereo unspecified)	5	.	1	29	-3	3	.
Cc1ccc(Nc2cc(C)nc3ccccc23)c(C)c1	-6	.	-15	14	-2	-6	.
CCOc1ccc(NC(=O)CSCc2cnn(-c3ccccc3)c2-n2cccc2)cc1	29	0	14	8	0	44*	30*
O=Cc1cc(N=Nc2cccc(C(=O)O)c2)ccc1O	5	6	16	38	-3	1	.
Cc1cc(C)c(-c2c(O)c3cccc4c3n(c2=O)CCC4)c(C)c1	47	7	15	21	0	47*	26
Cc1cccc(C(=O)N2CCC(=O)N(C(COCc3ccccc3)Cc3ccccc3)CC2)c1 (stereo unspecified)	37	26	20	11	-5	31	.
Cn1c(=O)n(C)c2cc([N+](=O)[O-])c(N3CCN(C(=O)c4cccc(Cl)c4)CC3)cc21	27	24	26	13	4	41*	22
Cc1cc(C(=O)CN2C(=O)c3ccccc3S2(=O)=O)c(C)n1-c1ccccc1	43	0	25	0	-1	24	.
Cc1noc(/C=C/c2ccccc2F)c1S(=O)(=O)N1CCC(C(=O)N2CCN(C)CC2)CC1	34	12	8	16	4	40*	16
O=C(N/N=C1\CCCc2ccccc21)c1ccc([N+](=O)[O-])cc1	25	-64	22	-6	3	46*	26
Cc1ccc(C)c(OC(=O)c2cccc(S(=O)(=O)N3CCN(C)CC3)c2)c1	34	12	25	14	-3	42*	18
Cc1cc(N2CCC(C(=O)NC3CCCCC3)CC2)nc(-c2ccccc2)n1	-7	15	27	32	-1	45*	16
O=C(O/N=C(\c1ccccc1)c1ccccn1)c1ccc(Cl)c(Cl)c1	5	37	13	2	-3	34	.
COc1ccc(S(=O)(=O)N/N=C(/C)c2ccco2)cc1	2	-1	4	-9	4	-1	.
CCN(CC)S(=O)(=O)c1ccc(C(=O)NC2=C(C(=O)OC)SCC2)cc1	26	12	23	-21	.	42*	31
SMILES	tim23-1 inh	NALP1 yeast inh	TIM10 inh	NALP3 yeast inh	V-ATPase pHluor	tim10-1 inh	tim10-1 conf
C(=N\Nc1nc2ccccc2[nH]1)/c1ccccc1	-1	-6	28	7	0	15	.
CC(C)c1cc(C(C)C)c(S(=O)(=O)NNC(=O)c2ccncc2)c(C(C)C)c1	37	13	33	-5	-3	50*	21
O=C(O)C1CCCCC1C(=O)Nc1cccc(Br)c1 (stereo unspecified)	10	.	-9	8	-7	-14	.
CC1(C)CC(=O)c2c(nn(-c3ccccc3)c2-c2ccncc2)C1	29	-54	2	6	2	46*	36*
O=C(/C=C/c1cccc([N+](=O)[O-])c1)NCCSCc1ccc(Cl)cc1Cl	37	36	30	15	4	42*	35*
NS(=O)(=O)c1ccc(CCNC(=O)c2ccc3c(=O)n4c(nc3c2)CCCCC4)cc1	1	.	18	-1	6	4	.
O=C(CCl)N1CCN(S(=O)(=O)Cc2ccccc2)CC1	29	.	18	17	-4	43*	20
Cc1cc(C(=O)OCC(=O)N(C)c2ccccc2)ccc1[N+](=O)[O-]	16	-4	-2	-19	12	21	.
C=C(C)C1CC=C(C)/C(=N/NC(=S)Nc2ccccc2)C1 (stereo unspecified)	27	0	18	28	-1	41*	26
CC(=O)c1c(C)nc2sc3c(=N)n(N)cnc3c2c1-c1ccc(Cl)cc1	8	8	5	9	-2	24	.
Cc1cccc(C2=N/C(=C\c3cccs3)C(=O)O2)c1	45	-2	26	18	-6	24	.
Cc1ccccc1NC(=O)CCS(=O)(=O)c1ccc(Br)s1	12	24	3	3	1	-3	.
COc1ccc(-c2csc3ncnc(N4CCN(Cc5ccccc5)CC4)c23)cc1	39	16	28	24	-2	39	.
COCCN1C(=O)/C(=C/c2ccc(N3CCCC3)cc2C)SC1=S	2	5	22	16	-1	40	.
O=C(Nc1cccc([N+](=O)[O-])c1)c1cccc(C(=O)Nc2cccc([N+](=O)[O-])c2)c1	-10	6	21	5	-1	-31	.
CCCc1ccc2oc(C(=O)N(Cc3nccn3C)C(C)C)c(C)c2c1	29	-9	19	23	0	43*	-17
CC(C)[C@@]1(c2ccccc2)ON(c2ccccc2C(F)(F)F)C1=O	6	.	1	3	.	-46	.
CCOC(=O)Nc1nc(-c2ccc(Cl)cc2Cl)cs1	41	20	36	25	0	40*	17
Cc1c(C(=O)C(=O)N2CCCc3ccccc32)c2ccccc2n1C	29	2	16	-2	0	43*	24
Cc1ccc([N+](=O)[O-])cc1NC(=S)NC(=O)CC(C)(C)C	41	8	23	18	-3	43*	26
Cc1ccc(OCCOc2cccc(Br)c2)c([N+](=O)[O-])n1	39	36	-2	23	3	54*	40*
Clc1ccc2c(c1)c1ccccc1n2CN1CCOCC1	40	6	23	27	-3	54*	25
Cc1cc(C)c(OCC(=O)Nc2ccccc2N2CCOCC2)c(C)c1	30	-2	27	14	.	46*	32*
